# Results published in PubChem BioAssay AID1159571 (Broad Institute, 2015).
# Results with a measured potency or affinity are listed apart. Active and inactive are the calls of the source. The rule behind the calls is not given here.
# Test: P. falciparum ATP4 D1247Y mutant growth inhibitors, dose response, NITD609-resistant line, SYBR Green, dry powder (AID 1159571)
# Details: series mostly up to 19.5 µM
row,Structure (SMILES),outcome
1,O=C(NC[C@@H]1CC[C@H]2[C@H](CN2Cc2cc(-c3ccccc3)on2)O1)c1ccc2c(c1)OCO2,inactive
2,Cc1ccccc1-c1ccccc1[C@H]1[C@@H](C#N)N(C(=O)c2ccccc2)[C@@H]1CO,inactive
3,C[C@@H]1CN([C@H](C)CO)C(=O)c2cccc(NC(=O)c3ccc(-c4nccs4)cc3)c2O[C@H]1CN(C)Cc1ccc(C(F)(F)F)cc1,inactive
4,COc1cccc(C#Cc2ccc([C@H]3[C@@H](CO)N(C(=O)c4ccccn4)[C@H]3C#N)cc2)c1,inactive
5,COc1ccc(S(=O)(=O)Nc2ccc3c(c2)CC(=O)N([C@@H](C)CO)C[C@H](C)[C@H](CN(C)S(=O)(=O)c2ccc(OC)cc2)O3)cc1,inactive
